# HP1b chromo inh: HTS for Inhibitors of HP1-beta Chromodomain Interactions with Methylated Histone Tails. Chromobox protein homolog 1 (Homo sapiens), P83916. AlphaScreen HP1-beta / biotin-H3K9me3 peptide binding. Potency, µM (highest dose often 114 µM), for the others: at the highest dose activity change, negative = inhibition, usual class: inhibitors. 390,000 tested, 0.56% active. AID 540317, 2011; also: nearly all actives have a fitted effect of over 70% in size
#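 HP1-beta protein (50 nM final) preincubated 30 min at room temperature with biotinylated H3(1-18)K9me3 peptide (50 nM) in PBS pH 7.4, 0.01% Tween-20, then compound added for 30 min. AlphaScreen streptavidin donor/nickel chelate acceptor beads (10 ug/mL final), 30 min dark, luminescence read.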
# JMJD2A Tudor inh: qHTS Assay for Inhibitors of JMJD2A-Tudor Domain. Lysine-specific demethylase 4A (Homo sapiens), O75164. AlphaScreen JMJD2A-Tudor / H3K4me3 peptide binding. Potency, µM (doses to about 114 µM), without a hit: top-dose activity change, negative = inhibition, hits mostly inhibitors. 390,000 tested, 4.4% active. AID 504339, 2011; also: % is scaled to controls: 0 for no effect and ±100 for the full control effect; nearly all actives have a fitted effect of over 50% in size
# G9a block: qHTS Assay for Inhibitors of Histone Lysine Methyltransferase G9a. Histone-lysine N-methyltransferase EHMT2 (Homo sapiens), Q96KQ7. G9a H3K9 monomethylation, AlphaScreen, 2 h. 350,000 tested, 8.8% active. AID 504332, 2011. Potency, µM (titrated, usually from 102 µM), for the others: at the top dose activity, negative = inhibition, usual class: inhibitors; also: % is scaled to controls: 0 for no effect and ±100 for the full control effect; nearly all actives have a fitted effect of over 75% in size
#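 Quantitative HTS format: methyltransferase activity on a biotin-tagged H3K9 peptide is measured by AlphaScreen, using a rabbit anti-monomethyl-H3K9 antibody with streptavidin donor and anti-IgG acceptor beads. Final levels are 20 nM enzyme, 500 nM peptide, 20 uM SAM; 2 h RT.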
# Sfp inh: qHTS Assay for Inhibitors of Bacillus subtilis Sfp phosphopantetheinyl transferase (PPTase); 4'-phosphopantetheinyl transferase ffp (Bacillus subtilis), Q9F4F7; Biochemical Sfp PPTase activity, qHTS; Potency, µM, without a hit: largest response in the series, negative = inhibition, hits mostly inhibitors; 310,000 tested, 3.5% active; AID 1490, 2009;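 also: the enzyme is Sfp with the accession as filed and its product quenches rhodamine fluorescence; 0% = enzyme reaction without inhibitor and -100% = no enzyme wells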
#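 After 15 min at room temperature with compound, 15 nM Sfp received 5 uM rhodamine-CoA plus 12.5 uM BHQ-2-ybbR (50 mM Hepes pH 7.6, 10 mM MgCl2). Rate came from the fluorescence difference over 30 min, ex 525/em 598 nm.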
# TDP1 block: qHTS Assay for Inhibitors of Tyrosyl-DNA Phosphodiesterase (TDP1); 350,000 tested, 0.28% active; recombinant TDP1, AlphaScreen DNA substrate cleavage; Potency, µM (series often up to 130 µM), without a hit: top-dose activity change, negative = inhibition, hits mostly inhibitors; Tyrosyl-DNA phosphodiesterase 1 (Homo sapiens), Q9NUW8; AID 485290, 2010; also: % is scaled to controls: 0 for no effect and ±100 for the full control effect; nearly all actives have a fitted effect of over 40% in size
#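 Recombinant E. coli-expressed Tdp1 (1 nM) preincubated with compound 15 min at RT, then 5'-biotin/3'-phosphotyrosine-FITC DNA substrate (15 nM) added for 5 min. AlphaScreen beads (10 ug/ml) added, 10 min RT; tyrosine-FITC cleavage read as signal loss.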
# BAZ2B block: qHTS Assay for Inhibitors of BAZ2B. Bromodomain adjacent to zinc finger domain protein 2B (Homo sapiens), Q9UIF8. AlphaScreen BAZ2B-H3K14Ac peptide displacement. Potency, µM (series often up to 114 µM), for inactives: at the highest dose activity change, negative = inhibition, most hits filed as inhibitors. 360,000 tested, 4.4% active. AID 504333, 2011; also: % is scaled to controls: 0 for no effect and ±100 for the full control effect; nearly all actives have a fitted effect of over 60% in size
#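 Multi-concentration screen (max 110 uM) measuring displacement of acetylated histone H3 peptide from BAZ2B by AlphaScreen, using 50 nM protein, 50 nM peptide and 10 ug/mL streptavidin donor plus Ni-chelate acceptor beads.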
# * hit, by the source's call; ? = inconclusive; nt = no result shown; [ ] = another dose, or the depositor's remark. This is a sample that favours compounds with a hit; in the whole collection about 12% have one here. Calls follow the shape of the dose curve; as a rule, active = well fitted curve in the direction sought with a large enough effect; inconclusive = small, poorly fitted or top-dose-only effect, or another doubt; inactive = no such curve, though single readings can be large; an effect the other way counts as inactive or inconclusive. Potency is read from the fitted curve at half-maximal effect.
SMILES,HP1b chromo inh,JMJD2A Tudor inh,G9a block,Sfp inh,TDP1 block,BAZ2B block
O=C(CNCc1ccc(Cl)cc1)N1CCc2ccccc2C1,-34%,22µM*,-4%,-2%,nt,?
CCN(CC)CCCNC(=O)CCc1c(C)nc2c(c1C)c(=O)n(C)c(=O)n2C,18%,-6%,2%[59 µM],nt,-1%,-21%
O=C(NCc1nnc2c(C(F)(F)F)cc(Cl)cn12)c1ccco1,58%,-10%,4%,26%,-6%,4%
COc1cc(N2CCCC2)c(OC)cc1/C=C(/C#N)c1ccc(F)cc1,40µM*,32µM*,1.6µM*,?,8%,16µM*
CCOc1ccc(Nc2nc(C)c(NC(=O)c3cccc(F)c3)c(Nc3ccc(OCC)cc3)n2)cc1,39%,?,20µM*,nt,10%,3%
O=C(NC(=S)Nc1ncccn1)c1ccccc1Cl,21%,?,79µM*,32µM*,-2%,-26%
Cc1ccc(NC(=O)Cn2c(=S)[nH]c3ccccc32)cc1,?,-2%,3.5µM*,45µM*,5%,0%
Cc1nc2c(C(=O)N3CCOCC3)cnn2c(C)c1Cc1ccc(Cl)cc1,14%,-2%,3%[12.7 µM],5%,2%,-7%
COc1ccc(N2CC(C(=O)N3CCN(C(=O)c4ccco4)CC3)CC2=O)cc1 (stereo not given),-2%,-4%,4%,0%,1%[0.0935 µM],-1%
N#CC(C#N)=C1c2cc(S(N)(=O)=O)ccc2-c2ccc(S(N)(=O)=O)cc21,36%,-8%,18µM*,40µM*,-2%,-37%
CCc1ccc(C(C)NC(=O)C2CCCO2)cc1 (stereo not given),30%,1%,2%,4%,3%,-2%
COc1ccc(N2CCN(C(=O)c3ccc(Cn4nc(C)c([N+](=O)[O-])c4C)o3)CC2)cc1,-9%,-34%,3.5µM*,17%,6%,?
O=C(/C=C/c1ccco1)Nc1sc2c(c1C(=O)O)CCC2,-26%,?,?,50µM*,nt,?
CCCN(CCC)CCCNC(=S)Nc1ccc2nc(N3CCN(CC)CC3)cc(C)c2c1,11%[57 µM],-3%,50µM*,-5%,7%,-7%
O=C(Nc1ccc2c(c1)nc1n2CCN(Cc2ccccc2)C1)NC1CCCCC1,22%,-23%,22µM*,-1%,4%,-3%
COc1cc(C(C2C(=O)CC(C)(C)CC2=O)C2C(=O)CC(C)(C)CC2=O)cc(OC)c1OC,54%,-10%,45µM*,?,nt,1%
O=C1c2ccccc2C(Nc2ccccc2)N1c1ccc(Cl)cn1 (stereo not given),44%,-5%,?,22%,-1%,-33%
CN(c1ccccc1)S(=O)(=O)c1cccc(C(=O)Nc2ccc(N3CCOCC3)cc2)c1,-29%,?,56µM*,nt,0%,?
COc1ccc(C(=O)NNC(=S)NC(=O)c2cccs2)cc1,28%,-21%,40µM*,24%,11%,-12%
CCOc1ccc(C(=O)NCC(=O)OCCN2C(=O)c3ccccc3C2=O)cc1OCC,30%,1%,3%[12.7 µM],nt,1%,7%
Cc1ccc(OCC(=O)N/N=C/c2ccccc2)c([N+](=O)[O-])c1,1%,-19%,-6%,8%,6%,1%
CCOc1ccc(CC(=O)C2C(=O)CC(C)(C)CC2=O)cc1OCC,55%,18µM*,10µM*,?,1%,?
OC1COC(c2ccccc2)OC1C1OC(c2ccccc2)OCC1O (stereo not given),33%,-2%,nt,nt,nt,nt
C#CCOc1ccc(-c2nnc(Nc3ccc(NC(C)=O)cc3)c3ccccc23)cc1,26%,-2%,-2%[59 µM],nt,nt,2%
Nc1ccc(Cn2ccc3c4c(N)nc(N)nc4ccc32)cc1,79µM*,45µM*,nt,nt,nt,nt
SMILES,HP1b chromo inh,JMJD2A Tudor inh,G9a block,Sfp inh,TDP1 block,BAZ2B block
Cc1onc(-c2ccccc2Cl)c1C(=O)NCc1nc(-c2ccccc2)no1,38%,-6%,?,89µM*,3%,5%
CN(C)Cc1cc(C(C)(C)c2cc(CN(C)C)c(O)c(CN(C)C)c2)cc(CN(C)C)c1O,?,-48%,?,-3%,8%,-7%
O=C(NC(=S)Nc1ccc(N2CCOCC2)cc1)c1ccc2c(c1)OCCO2,-25%,20µM*,10µM*,-9%,8%,?
CN(C)CCOc1ccc(-c2c(-c3ccccc3)sc3ccccc23)cc1,?,40µM*,nt,nt,13%,nt
O=C(CBr)Nc1c2c(nn1-c1ccccc1)CSC2,34%[57 µM],-27%,22µM*,-14%,3%,-15%[57.1 µM]
CN(Cc1ccccc1)C(=O)c1ccc(NC(=O)Cc2ccc([N+](=O)[O-])cc2)cc1,28%,-26%,nt,nt,4%,nt
COc1ccc(CN(Cc2ccccn2)S(=O)(=O)c2ccc(-n3cnnn3)c(OC)c2)cc1,30%,-13%,50µM*,4%,1%,-33%
COC(=O)CC1C(C)(C)C(O)C2CC3=C4C=C(OC)OC(c5ccoc5)[C@]4(C)CCC3[C@@]1(C)C2=O (stereo not given in full),nt,nt,-21%[2.33 µM],-17%,11%[56.1 µM],nt
NC(=O)c1c(NC(=O)c2ccccc2F)sc2c1CCCC2,15%,-8%,nt,-21%,1%,-2%
CC(C(=O)NNS(=O)(=O)c1cccc(C(F)(F)F)c1)n1nnc(N2CCOCC2)n1 (stereo not given),15%,14µM*,32µM*,8%,3%,-16%
Cn1c(-c2ccccc2)cnc1NCc1ccccc1O,?,28µM*,10µM*,nt,-3%,50µM*
C[C@H](C(=O)OCO/N=[N+](\[O-])N1CCCC1)c1cccc2ccccc12,5%,-28%,nt,56µM*,3%,nt
CC1(C)Cc2ccccc2C(C(Cc2ccccc2)C(N)=O)=N1 (stereo not given),37%,-6%[57.1 µM],11%,10%,9%,3%
CCOC(=O)N1CCC(NC(=O)CCCN2C(=O)CSc3ncccc32)CC1,48%,0%,14%[59 µM],9%,-3%,1%
CC(C)c1ccc(CNc2n[nH]c(-c3ccco3)n2)cc1,9%,-32%,-6%[59 µM],nt,3%,-12%
COc1cc(NS(=O)(=O)c2ccc(NC(=S)NC(=O)/C=C/c3ccco3)cc2)ncn1,?,18µM*,?,-27%,nt,-35%

# Compound activity as filed in PubChem.
